Measured values reported in PMC5540273 (PLoS ONE, 2017).
Like-named read-outs stand apart in the source and are kept apart here.

Assays:
TAOK1 = settings: concentration: 1 μM, replicates: in singlicate; n = 1
TAOK2 = settings: concentration: 1 μM, replicates: in singlicate; n = 1
TAOK3 = settings: concentration: 1 μM, replicates: in singlicate; n = 1
TBK1 = settings: concentration: 1 μM, replicates: in singlicate; n = 1
TEC = settings: concentration: 1 μM, replicates: in singlicate; n = 1
TESK1 = settings: concentration: 1 μM, replicates: in singlicate; n = 1
TGFBR1 = settings: n = 1
TGFBR2 = settings: concentration: 1 μM, replicates: in singlicate; n = 1
TIE1 = settings: concentration: 1 μM, replicates: in singlicate; n = 1
TIE2 = tested on: T1, TIE2; settings: concentration: 1 μM, replicates: in singlicate; n = 1
T1 construct: gene TEK

[1] = concentration: 1 μM, replicates: in singlicate
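Note: KINOMEscan kinase panel screen.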

| Structure (SMILES) | %Inh (TAOK1) [%] | %Inh (TAOK2) [%] | %Inh (TAOK3) [%] | %Inh (TBK1) [%] | %Inh (TEC) [%] | %Inh (TESK1) [%] | %Inh (TGFBR1; [1]) [%] | %Inh (TGFBR2) [%] | %Inh (TIE1) [%] | %Inh (TIE2) [%] | %Inh (TGFBR1; 1 µM) [%] |
| --- | --- | --- | --- | --- | --- | --- | --- | --- | --- | --- | --- |
| Nc1cccc(-c2ccc3c(N)n[nH]c3c2)n1 [GSK2192730] | 1 | 0 | 0 | 18 | 0 | 13 | 3 | 0 | 0 | 0 | – |
| Cc1cnc(N)c(/C=C/c2cncc(C(=O)NCCc3ccc(Cl)cc3Cl)c2)c1.Cl [GSK190937] | 11 | 0 | 25 | 12 | 18 | 1 | 0 | 0 | 20 | 0 | – |
| O=C(Nc1n[nH]c2nc(-c3cccs3)c(Br)cc12)C1CCCC1 [SB-743341] | 0 | 0 | 0 | 0 | 0 | 25 | 19 | 7 | 33 | 15 | – |
| Fc1ccc(-c2nn3cccc(F)c3c2-c2ccncc2)cc1 [GW475620] | 0 | 0 | 0 | 22 | 0 | 4 | 17 | 11 | 7 | 1 | – |
| Cc1ccc(-c2nc(Nc3ccncc3)c3ccccc3n2)s1 [GSK189015] | 0 | 0 | 5 | 7 | 8 | 61 | 6 | 21 | 19 | 12 | – |
| O=C(Nc1n[nH]c2cc(-c3ccsc3)ccc12)C1CC1 [SB-732932] | 64 | 8 | 26 | 9 | 32 | 9 | 0 | 0 | 11 | 11 | – |
| Cc1ccc(NC(=O)c2ccc(Cl)cc2)cc1-c1ccc(C(=O)Nc2ccncc2)cc1 [GSK1398467] | 0 | 0 | 0 | 7 | 12 | 14 | 1 | 0 | 0 | 0 | – |
| O=C(Nc1n[nH]c2nc(-c3ccco3)c(Br)cc12)C1CCN(Cc2ccccc2)C1.O=C(O)[C@H](O)[C@@H](O)C(=O)O (stereo not shown) [SB-742034] | 0 | 0 | 10 | 18 | 8 | 23 | 0 | 21 | 0 | 17 | – |
| CCn1c(-c2c(N)noc2C)nc2cnccc21 [SB-737856] | 0 | 0 | 0 | 0 | 1 | 54 | 4 | 0 | 0 | 0 | – |
| Cn1cnc2c(N)ncnc21 [SKF-97623] | 0 | 0 | 0 | 0 | 0 | 0 | 9 | 2 | 0 | 0 | – |
| NS(=O)(=O)c1cccc(N/C=C2\C(=O)Nc3ccc(S(=O)(=O)Cc4c(Cl)cccc4Cl)cc32)c1 [GSK398099] | 0 | 2 | 10 | 37 | 6 | 9 | 0 | 0 | 0 | 0 | – |
| O=C1NC(=O)C(c2ccc(Cl)cc2)=C1Nc1cccc(Cl)c1 [SB-317651] | 15 | 2 | 15 | 15 | 0 | 22 | 0 | 8 | 0 | 6 | – |
| Cc1c(Cn2c(C)c(C)n3c(=O)cc(N4CCOCC4)nc23)cccc1C(F)(F)F [GSK2328680] | 0 | 0 | 0 | 9 | 5 | 22 | 9 | 0 | 54 | 0 | – |
| O=C1NC(=O)C(c2ccc(Cl)cc2)=C1Nc1ccc(O)cc1 [SB-340867] | 0 | 0 | 0 | 0 | 0 | 12 | 1 | 0 | 0 | 0 | – |
| COc1ccc2cc(-c3nc(-c4ccccc4C(C)C)[nH]c3-c3ccncc3)ccc2c1 [SB-660566] | 0 | 0 | 0 | 0 | 17 | 32 | 80 | 42 | 69 | 97 | – |
| COc1nccc(-c2c(-c3ccc(F)cc3)ncn2CCCN2CCOCC2)n1 [SB-282852] | 0 | 0 | 0 | 19 | 0 | 8 | 20 | 0 | 0 | 33 | – |
| Fc1ccc(-c2nc3n(c2-c2ccncc2)CCS3)cc1 [GI98581] | 0 | 0 | 0 | 5 | 1 | 23 | 26 | 8 | 19 | 0 | – |

| Structure (SMILES) | %Inh (TAOK1) [%] | %Inh (TAOK2) [%] | %Inh (TAOK3) [%] | %Inh (TBK1) [%] | %Inh (TEC) [%] | %Inh (TESK1) [%] | %Inh (TGFBR1; [1]) [%] | %Inh (TGFBR2) [%] | %Inh (TIE1) [%] | %Inh (TIE2) [%] | %Inh (TGFBR1; 1 µM) [%] |
| --- | --- | --- | --- | --- | --- | --- | --- | --- | --- | --- | --- |
| CNc1nc(-c2ccc3c(N)n[nH]c3c2)cc(N2C[C@@H](C(=O)NC3CCCCC3)OC[C@H]2C)n1 [GSK2375584] | 0 | 1 | 0 | 28 | 12 | 11 | 20 | 0 | 2 | 0 | – |
| COC(=O)c1cccc(NC(=O)NC2CCN(c3ccnc(Nc4ccc(F)cc4)n3)C2)c1 (stereo not shown) [GSK1379725] | 0 | 0 | 0 | 0 | 0 | 15 | 0 | 0 | 0 | 0 | – |
| c1ccc(-c2ccnc3[nH]ccc23)cc1 [SB-693578] | 0 | 0 | 0 | 11 | 5 | 43 | 0 | 10 | 0 | 0 | – |
| O=c1cc(N2CCOCC2)nc2n(Cc3cccc(Cl)c3Cl)c3ccccc3n12 [GSK2299009] | 0 | 0 | 0 | 22 | 20 | 17 | 0 | 0 | 24 | 5 | – |
| COc1ccc(Nc2nccc(N3CCC(NC(=O)c4cc5ccccc5s4)C3)n2)cc1 (stereo not shown) [GSK1379738] | 0 | 0 | 0 | 22 | 12 | 30 | 17 | 0 | 0 | 0 | – |
| COc1ccc(CSc2nnc(-c3ccc4c(c3)CCO4)o2)cc1 | 0 | 0 | 0 | 11 | 0 | 0 | 0 | 0 | 0 | 0 | – |
| Cn1cncc1C(=O)NC1CCN(c2ccnc(Nc3ccc(F)cc3)n2)C1 (stereo not shown) [GSK1379717] | 0 | 0 | 0 | 9 | 4 | 98.9 | 26 | 0 | 0 | 0 | – |
| Cc1ccc(NC(=O)Nc2ccccc2F)cc1-c1ccc(C(=O)Nc2ccncc2)cc1 [GSK1398477] | 0 | 0 | 0 | 13 | 24 | 2 | 0 | 13 | 35 | 0 | – |
| COc1ccc(Nc2nccc(N3CCC(NC(=O)C(C)c4ccc(Cl)cc4)CC3)n2)cc1 (stereo not shown) [GSK1379812] | 0 | 0 | 0 | 21 | 0 | 0 | 3 | 0 | 0 | 0 | – |
| CN1c2ccc(-c3ccc(C(N)=O)cc3)cc2-c2[nH]ncc2S1(=O)=O | 0 | 28 | 0 | 0 | 0 | 19 | 13 | 11 | 0 | 0 | – |
| CC(=O)c1cccc(NC(=O)NC2CCN(c3ccnc(Nc4ccc(F)cc4)n3)C2)c1 (stereo not shown) [GSK1379710] | 2 | 0 | 11 | 18 | 4 | 20 | 38 | 0 | 0 | 0 | – |
| Cc1ccccc1-c1cc(-c2c[nH]nc2-c2ccccn2)ccn1 [GW680061] | 0 | 0 | 0 | 0 | 15 | 24 | – | 0 | 6 | 0 | 5 |
| CC(C)c1ccc(O)cc1Nc1ccnc2ccc(C(F)(F)F)cc12 [GW482059] | 0 | 0 | 4 | 0 | 0 | 0 | 0 | 15 | 13 | 0 | – |
| Cc1ccc(NC(=O)Nc2ccc(Cl)cc2)cc1-c1ccc(C(=O)Nc2ccncc2)cc1 [GSK1398472] | 0 | 0 | 0 | 8 | 0 | 54 | 3 | 0 | 0 | 0 | – |
| O=c1cc(N2CCOCC2)nc2n(Cc3ccccc3F)ccn12 [GSK2297428] | 0 | 0 | 0 | 15 | 0 | 3 | 0 | 0 | 0 | 0 | – |
| COc1ccc(CSc2nnc(-c3ccc4nccn4c3)o2)cc1C(F)(F)F | 22 | 13 | 0 | 10 | 21 | 12 | 14 | 12 | 22 | 0 | – |
| CS(=O)(=O)CCNCc1nc(-c2ccc3ncnc(Nc4ccc5c(cnn5Cc5ccccc5)c4)c3c2)cs1.Cl.Cl [GW569716] | 0 | 0 | 0 | 0 | 0 | 21 | 27 | 0 | 0 | 0 | – |
